Reference: PubChem BioAssay (NCATS)
Results filed as inconclusive are left out. The source made the active and inactive calls. Unless noted, calls follow the shape of the dose curve; as a rule, active = well fitted curve in the direction sought with a large enough effect; inconclusive = small, poorly fitted or top-dose-only effect, or another doubt; inactive = no such curve, though single readings can be large; an effect the other way counts as inactive or inconclusive.

Tests used:
[1] = qHTS to identify inhibitors of the type 1 interferon - major histocompatibility complex class I in skeletal muscle: primary screen against the NCATS LOPAC collection (AID 1347405);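 also: lytic HiBiT luminescence reporting HLA-B protein level; % is scaled to controls: 0 for no effect and ±100 for the full control effect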
Procedure, shortened: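 IFN-beta-stimulated (4 ng/ml) HLA-B HiBiT knock-in myoblasts, compound-treated 24 hrs up to 46 uM final; signal via LgBiT complementation and furimazine luminescence.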

[2] = qHTS to identify inhibitors of the type 1 interferon - major histocompatibility complex class I in skeletal muscle: primary screen against the NCATS Pharmaceutical Collection (AID 1347407);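 also: luminescence of HiBiT knocked into endogenous HLA-B as interferon-induced MHC class I level; % is scaled to controls: 0 for no effect and ±100 for the full control effect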
Procedure, shortened: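 Immortalized human myoblasts (C25cl48) with HiBiT knocked into endogenous HLA-B*08:01 were stimulated with 4.0 ng/ml IFN-beta and treated with compounds ([…] top 46 uM) for 24 hrs at 37 C. HiBiT lytic luminescence read.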

[3] = qHTS for inhibitors of adenylyl cyclases using a fission yeast platform: a pilot screen against the NCATS LOPAC library (AID 1347410);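 also: plate controls were DMSO vehicle for no effect and DPI positive control for full effect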
Procedure, shortened: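 S. pombe CHP2027 (AC9-GNAS-PDE4D2) carrying PKA-repressed fbp1-GFP, incubated 18 h at 30C in EMM with LOPAC compounds at up to 57 uM. GFP gain-of-signal read by laser scanning cytometry; DMSO negative control.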

[4] = molecular target: Protein phosphatase 1D (Homo sapiens) (UniProt O15297); assay: RapidFire Mass Spectrometry qHTS Assay for Modulators of WT P53-Induced Phosphatase 1 (WIP1) (AID 1347424);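 also: amount of dephosphorylated VEPPL-S-QETFS peptide product formed by WIP1; series mostly up to about 63 µM; plate controls were DMSO wells for no effect and GSK830371 inhibitor control at 10 µM for full effect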
Procedure, shortened: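 RapidFire mass spectrometry measured dephosphorylated peptide after 5 min room-temperature reaction of 2 uM VEPPL-pS-QETFS with 10 nM WIP1 (50 mM Tris-HCl pH 7.5, 30 mM MgCl2, 0.1 mM EGTA, BSA), following 1 hr compound preincubation; 1 uM isotope-labelled product standard.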

[5] = molecular target: Protein phosphatase 1D (Homo sapiens) (UniProt O15297); assay: Rhodamine-PBP qHTS Assay for Modulators of WT P53-Induced Phosphatase 1 (WIP1) (AID 1347425); also: % of control where 0% means no effect
Procedure, shortened: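 Steps: enzyme with Rh-PBP sensor and compounds, room-temperature incubation of 1 hr, baseline read, addition of VEPPL-pS-QETFS (10 uM final), kinetic fluorescence reads at 525/598 nm. Activity equals final minus baseline signal.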

[6] = Validation qHTS assay for inhibitors of Activation Induced Cytidine Deaminase (AID): UDG Counterscreen signal (AID 1347427); also: 0% is about no effect
Procedure, shortened: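 Fluorescence at 560 nm excitation, 665 nm emission reports UDG signal after 250 mM NaOH (2x) addition and 30 min. Enzymes (AID 1 uM, UDG 2 U/mL, at 4/3x) preincubated 10 min with compound, then 4 h with 4x 250 nM DJC20/DJC23 substrate at room temperature.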

[7] = molecular target: Single-stranded DNA cytosine deaminase (Homo sapiens) (UniProt Q9GZX7); assay: Validation qHTS assay for inhibitors of Activation Induced Cytidine Deaminase (AID): AID signal (AID 1347429); also: % is scaled to controls: 0 for no effect and ±100 for the full control effect
Procedure, shortened: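 Compounds (up to 114 uM final) are tested against AID plus UDG using DJC20/DJC23 FRET substrate. Reactions incubate 4 hr at room temperature, receive NaOH for 30 min, and are read at Ex 540/Em 590 nm.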

[8] = Primary qHTS for inhibitors of La Crosse Virus (LACV) - induced cell death in SH-SY5Y cells (AID 1508616);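 also: top concentration of the series differs between compounds; 0% = infected DMSO wells and 100% = uninfected DMSO wells; higher means more rescue of cells from virus-induced death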
Procedure, shortened: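 Screening measures cell viability in LACV-infected SH-SY5Y cultures. Compound was added before virus (0.01 MOI), and ATP was detected by luminescence 6 days later.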

[9] = molecular target: Calcium and integrin-binding protein 1 (Homo sapiens) (UniProt Q99828); assay: Validation qHTS for Identification of Calcium Integrin Binding protein 1 (CIB1) Competitor (AID 1508618); also: % is scaled to controls: 0 for no effect and ±100 for the full control effect
Procedure, shortened: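 In this qHTS validation, the LOPAC set (up to 114 uM) was tested for blocking CIB1 binding to a fluorescein-tagged alphaIIb peptide, with FP detection at 480/540 nm.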

[10] = molecular target: Calcium and integrin-binding protein 1 (Homo sapiens) (UniProt Q99828); assay: Primary qHTS for Identification of Calcium Integrin Binding Protein 1 (CIB1) Competitor (AID 1508620)
Procedure, shortened: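 CIB1-GST (1 uM final) and compound incubated 15 min at room temperature before adding FITC-alphaIIb peptide tracer (100 nM final). Competition for binding read by fluorescence polarization (ex 480, em 540) after another 15 min at room temperature.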

[11] = Cell Viability qHTS for small molecule stabilizers of the endoplasmic reticulum resident proteome (AID 1508629); conditions: cell viability counter-screen, 100 nM thapsigargin for final 4 h
[12] = A High-Content qHTS Against Drug Library for the Identification of Small Molecules that Inhibit DYT1 Early Onset Primary Dystonia-Associated Cell Pathology (AID 1645839; calls by dose curve; also: series mostly up to about 46 µM)
Procedure, shortened: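 High-content imaging quantified EGFP-TorsinA mislocalization in HEK293-derived cells inducibly expressing DYT1 mutant torsinA, after 48 h exposure to compound given together with tetracycline induction. Cell count served as a toxicity channel alongside %pathology.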

[13] = molecular target: Cytochrome P450 2C9 (Homo sapiens) (UniProt P11712); assay: Cytochrome P450 family 2 subfamily C member 9 (CYP2C9) small molecule antagonists: luciferase biochemical (cell-free) qHTS assay (AID 1645842; active = well fitted curve in the direction sought with a large enough effect in the repeat runs; an effect the other way counts as inactive or inconclusive; also: nearly all actives have a fitted effect of over 55% in size; also: potency is read from the fitted curve at half-maximal effect)
Procedure, shortened: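 P450-Glo CYP2C9 system: proluciferin substrate with enzyme in mix containing 0.4% BSA, 10 min at room temperature, then NADPH regeneration solution added and incubated 1 h at 37C. Detection reagent stopped reaction; luminescence read after 20 min as RLU.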

[14] = molecular target: Papain (Carica papaya) (UniProt P00784); assay: Primary qHTS assay for inhibitors of the protease papain (AID 1645873)
[15] = molecular target: Cytochrome P450 2D6 (Homo sapiens) (UniProt P10635); assay: Cytochrome P450 family 2 subfamily D member 6 (CYP2D6) small molecule antagonists: luciferase biochemical (cell-free) qHTS assay (AID 1645840; active = well fitted curve in the direction sought with a large enough effect in the repeat runs; an effect the other way counts as inactive or inconclusive; also: nearly all actives have a fitted effect of over 55% in size; also: potency is read from the fitted curve at half-maximal effect)
Procedure, shortened: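 P450-Glo CYP2D6 system: proluciferin substrate converted by enzyme to luciferin, read by luminescence proportional to activity. Enzyme-substrate mix with compound 10 min at room temperature, then NADPH regeneration 1 h before detection reagent.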

[16] = Primary qHTS for small molecule stabilizers of the endoplasmic reticulum resident proteome: Secreted ER Calcium Modulated Protein (SERCaMP) assay (AID 1508630); also: % is scaled to controls: 0 for no effect and ±100 for the full control effect
Procedure, shortened: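 The SH-SY5Y reporter protocol was run at 3 concentrations up to 38.3 uM (primary) or 11 concentrations (follow-up): 16 h compound, 100 nM thapsigargin for 4 h, then extracellular luciferase luminescence.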

[17] = Tertiary RLuc qRT-PCR qHTS assay for Zika virus inhibitors (AID 1347169); also: top concentration of the series differs between compounds; % is scaled to controls: 0 for no effect and ±100 for the full control effect; nearly all actives have a fitted effect of over 55% in size
Procedure, shortened: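 Vero cells (1,000/well) infected with recombinant ZIKV-RLuc (Cambodian) at MOI 1-2 after compound addition, 48-72 hrs at 37 degrees C. Live-cell Renilla luciferase substrate added; luminescence read after 1-1.5 hrs.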

Chain of Protein phosphatase 1D (Homo sapiens) (O15297 whole entry, looked up): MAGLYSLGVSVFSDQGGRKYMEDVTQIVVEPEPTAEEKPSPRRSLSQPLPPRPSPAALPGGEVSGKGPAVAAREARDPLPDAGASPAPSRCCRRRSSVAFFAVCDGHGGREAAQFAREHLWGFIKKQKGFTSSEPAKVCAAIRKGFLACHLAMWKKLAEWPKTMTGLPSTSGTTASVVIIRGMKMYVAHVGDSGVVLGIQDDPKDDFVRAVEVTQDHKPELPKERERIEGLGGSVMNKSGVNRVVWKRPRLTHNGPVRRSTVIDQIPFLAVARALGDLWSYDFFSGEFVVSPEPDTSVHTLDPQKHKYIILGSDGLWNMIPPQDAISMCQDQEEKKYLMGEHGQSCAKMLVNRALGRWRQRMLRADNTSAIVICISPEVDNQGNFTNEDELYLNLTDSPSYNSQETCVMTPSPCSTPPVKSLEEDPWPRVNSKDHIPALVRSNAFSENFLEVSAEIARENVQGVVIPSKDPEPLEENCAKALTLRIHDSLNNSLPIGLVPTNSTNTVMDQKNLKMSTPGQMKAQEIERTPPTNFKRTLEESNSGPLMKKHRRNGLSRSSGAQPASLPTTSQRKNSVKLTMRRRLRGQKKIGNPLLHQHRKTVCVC
Chain of Calcium and integrin-binding protein 1 (Homo sapiens) (Q99828 whole entry, looked up): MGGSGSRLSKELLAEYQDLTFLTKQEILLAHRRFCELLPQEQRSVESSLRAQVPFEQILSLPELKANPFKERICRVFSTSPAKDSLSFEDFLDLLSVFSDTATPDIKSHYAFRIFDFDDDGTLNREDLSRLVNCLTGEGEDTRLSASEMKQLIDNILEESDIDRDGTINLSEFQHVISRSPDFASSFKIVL
Chain of Cytochrome P450 2D6 (Homo sapiens) (P10635 whole entry, looked up): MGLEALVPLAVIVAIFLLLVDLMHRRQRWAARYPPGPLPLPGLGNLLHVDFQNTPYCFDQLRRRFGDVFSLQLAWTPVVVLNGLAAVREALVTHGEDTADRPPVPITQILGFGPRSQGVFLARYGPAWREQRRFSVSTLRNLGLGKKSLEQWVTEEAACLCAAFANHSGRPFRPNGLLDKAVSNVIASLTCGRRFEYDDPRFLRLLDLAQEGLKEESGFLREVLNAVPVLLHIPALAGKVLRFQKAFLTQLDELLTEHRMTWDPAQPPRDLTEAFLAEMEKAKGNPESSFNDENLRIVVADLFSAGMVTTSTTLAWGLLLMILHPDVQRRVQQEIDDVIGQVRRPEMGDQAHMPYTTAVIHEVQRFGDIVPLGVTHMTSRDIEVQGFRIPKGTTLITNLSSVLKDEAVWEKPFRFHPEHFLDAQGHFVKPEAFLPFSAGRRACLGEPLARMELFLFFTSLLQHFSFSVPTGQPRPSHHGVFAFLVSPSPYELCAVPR
Chain of Cytochrome P450 2C9 (Homo sapiens) (P11712 whole entry, looked up): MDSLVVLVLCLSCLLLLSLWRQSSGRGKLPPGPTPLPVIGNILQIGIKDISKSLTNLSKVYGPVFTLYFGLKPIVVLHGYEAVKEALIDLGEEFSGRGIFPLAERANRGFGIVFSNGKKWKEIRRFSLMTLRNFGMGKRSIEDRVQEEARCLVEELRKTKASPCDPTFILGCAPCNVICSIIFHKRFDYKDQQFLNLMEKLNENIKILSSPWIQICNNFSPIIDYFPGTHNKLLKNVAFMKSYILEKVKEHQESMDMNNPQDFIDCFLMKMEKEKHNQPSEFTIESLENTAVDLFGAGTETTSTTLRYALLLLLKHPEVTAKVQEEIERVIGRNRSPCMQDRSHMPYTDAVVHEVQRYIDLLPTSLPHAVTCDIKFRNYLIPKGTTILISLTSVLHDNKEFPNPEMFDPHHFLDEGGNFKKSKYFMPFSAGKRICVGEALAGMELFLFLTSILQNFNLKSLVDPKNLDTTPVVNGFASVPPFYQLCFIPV
Chain of Papain (Carica papaya) (P00784 whole entry, looked up): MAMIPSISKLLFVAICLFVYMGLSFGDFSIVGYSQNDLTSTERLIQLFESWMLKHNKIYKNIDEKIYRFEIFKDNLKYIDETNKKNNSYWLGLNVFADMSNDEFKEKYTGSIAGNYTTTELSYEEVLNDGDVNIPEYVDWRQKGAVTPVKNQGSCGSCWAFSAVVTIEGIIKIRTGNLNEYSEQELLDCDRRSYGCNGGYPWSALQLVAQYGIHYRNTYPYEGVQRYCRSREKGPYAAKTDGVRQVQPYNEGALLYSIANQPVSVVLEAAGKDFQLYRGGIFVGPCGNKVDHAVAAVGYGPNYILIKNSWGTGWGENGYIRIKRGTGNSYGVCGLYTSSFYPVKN
Chain of Single-stranded DNA cytosine deaminase (Homo sapiens) (Q9GZX7 whole entry, looked up): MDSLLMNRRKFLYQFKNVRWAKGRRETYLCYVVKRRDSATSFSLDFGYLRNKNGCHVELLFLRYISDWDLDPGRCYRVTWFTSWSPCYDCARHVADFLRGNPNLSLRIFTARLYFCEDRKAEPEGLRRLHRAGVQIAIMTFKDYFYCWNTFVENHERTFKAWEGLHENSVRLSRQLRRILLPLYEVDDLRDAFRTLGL

O=C(CCCN1CCC(O)(c2cccc(C(F)(F)F)c2)CC1)c1ccc(F)cc1
inactive: Potency [1] | Potency [2] | outcome [3] | Potency [4] | outcome [5] | outcome [6] | Potency [7] | Potency [8] | outcome [9] | Potency [10] | max response [11] -8.14% | Potency [12] | Potency [13] | Potency [14]

NC(=O)c1cn(Cc2c(F)cccc2F)nn1
inactive: Potency [1] | Potency [2] | outcome [3] | Potency [4] | outcome [5] | outcome [6] | Potency [7] | Potency [8] | outcome [9] | Potency [10] | Potency [15] | Potency [13] | Potency [14]

FC(F)(F)c1ccccc1-n1ccnc1
inactive: Potency [1] | Potency [2] | outcome [3] | Potency [4] | outcome [5] | outcome [6] | Potency [8] | outcome [9] | Potency [10]
active: Potency [13] 13.8 µM

COc1ccc(CCN(C)CCCC(C#N)(c2cc(OC)c(OC)c(OC)c2)C(C)C)cc1OC (centres undefined)
inactive: Potency [1] | Potency [2] | outcome [3] | Potency [4] | outcome [5] | outcome [6] | Potency [7] | Potency [8] | outcome [9] | Potency [10] | Potency [14]

CC(N=C(NC#N)Nc1ccncc1)C(C)(C)C (centres undefined)
inactive: Potency [1] | Potency [2] | outcome [3] | Potency [4] | outcome [5] | outcome [6] | Potency [7] | Potency [8] | outcome [9] | Potency [10] | Potency [16] | Potency [14]
active: Potency [13] 3.89 µM

CCO/C([O-])=N/c1c[n+](N2CCOCC2)no1
inactive: Potency [1] | Potency [2] | outcome [3] | Potency [4] | outcome [5] | outcome [6] | Potency [8] | outcome [9] | Potency [10] | Potency [16] | Potency [13] | Potency [14]

O=C(O)CN(CCN(CC(=O)O)CC(=O)O)CCN(CC(=O)O)CC(=O)O
inactive: Potency [1] | Potency [2] | outcome [3] | Potency [4] | outcome [5] | outcome [6] | Potency [8] | outcome [9] | Potency [10] | max response [11] 25% | Potency [16] | Potency [12] | Potency [13] | Potency [14]

Cc1nc2c([nH]1)c(=O)n(C)c(=O)n2Cc1ccco1
inactive: Potency [1] | Potency [2] | outcome [3] | Potency [4] | outcome [5] | outcome [6] | Potency [7] | Potency [8] | outcome [9] | Potency [10] | Potency [12] | Potency [13] | Potency [14]

CC(C)NNC(=O)c1ccncc1
inactive: Potency [1] | Potency [2] | outcome [3] | Potency [4] | outcome [5] | outcome [6] | Potency [7] | Potency [8] | outcome [9] | Potency [10] | Potency [16] | Potency [12] | Potency [13] | Potency [14]

CCN(CC)CCNC(=O)c1cc(S(C)(=O)=O)ccc1OC
inactive: Potency [1] | Potency [2] | outcome [3] | Potency [4] | outcome [5] | outcome [6] | Potency [7] | Potency [8] | outcome [9] | Potency [10] | Potency [16] | Potency [13] | Potency [14]

CC[N+](C)(C)c1cccc(O)c1
inactive: Potency [1] | Potency [2] | outcome [3] | Potency [4] | outcome [5] | outcome [6] | Potency [7] | Potency [8] | outcome [9] | Potency [10] | Potency [16] | Potency [12] | Potency [15] | Potency [13] | Potency [14]

CCN1CCc2nc(N)oc2CC1
inactive: outcome [17] | Potency [1] | Potency [2] | outcome [3] | Potency [4] | outcome [5] | outcome [6] | Potency [7] | Potency [8] | Potency [10] | Potency [16] | Potency [12] | Potency [13]

OCCN1CCN(CCCN2c3ccccc3C=Cc3ccccc32)CC1
active: Potency [15] 13.8 µM
inactive: Potency [1] | Potency [2] | outcome [3] | Potency [4] | outcome [5] | outcome [6] | Potency [7] | Potency [8] | outcome [9] | Potency [10] | max response [11] -5.61% | Potency [13]

CN(C)C(=O)Oc1ccc[n+](C)c1
inactive: Potency [1] | Potency [2] | outcome [3] | Potency [4] | outcome [5] | outcome [6] | Potency [8] | outcome [9] | Potency [10] | Potency [16] | Potency [12] | Potency [15] | Potency [13] | Potency [14]

COc1ccc2c(c1OC)C(=O)O[C@@H]2[C@H]1c2c(cc3c(c2OC)OCO3)CCN1C
active: Potency [15] 4.9 µM | Potency [13] 0.11 µM
inactive: Potency [1] | Potency [2] | outcome [3] | Potency [4] | outcome [5] | outcome [6] | Potency [8] | outcome [9] | Potency [10] | Potency [16] | Potency [12] | Potency [14]

CCn1ccnc1CC1COc2ccccc2O1 (centres undefined)
inactive: Potency [1] | Potency [2] | outcome [3] | Potency [4] | outcome [5] | outcome [6] | Potency [7] | Potency [8] | outcome [9] | Potency [10] | Potency [12] | Potency [13] | Potency [14]
active: Potency [15] 1.74 µM

CC(C)(C)NCC(O)c1cc(O)cc(O)c1 (centres undefined)
inactive: Potency [1] | Potency [2] | outcome [3] | Potency [4] | outcome [5] | outcome [6] | Potency [8] | outcome [9] | Potency [10] | Potency [16] | Potency [15] | Potency [13]

C[N+](C)(C)CCOC(=O)CCC(=O)OCC[N+](C)(C)C
inactive: Potency [1] | Potency [2] | outcome [3] | Potency [4] | outcome [5] | Potency [7] | Potency [8] | outcome [9] | Potency [10] | Potency [16] | Potency [13] | Potency [14]
